Records with an inconclusive call do not appear. A number with no mark means an inactive call. Calls of active or inactive are those of the source. The call rests on the fitted dose curve; in most records, active means well fitted inhibition curve with a large enough effect; inconclusive means small, poorly fitted or top-dose-only effect; inactive means flat fitted curve, though single readings scatter.
biological target: Ubiquitin carboxyl-terminal hydrolase 1 (Homo sapiens) (UniProt O94782); assay: Inhibitors of USP1/UAF1: Pilot qHTS (AID 504865); conditions: purified USP1/UAF1, Ub-rhodamine cleavage fluorescence; series mostly up to 114 µM; activity change, negative = inhibition: at the top concentration; further: nearly all actives have a fitted effect of over 35% in size;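 on activity change, negative = inhibition: rhodamine fluorescence freed from ubiquitin-rhodamine substrate followed over time; top concentration of the series differs between compounds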
Sequence (O94782 whole entry, looked up): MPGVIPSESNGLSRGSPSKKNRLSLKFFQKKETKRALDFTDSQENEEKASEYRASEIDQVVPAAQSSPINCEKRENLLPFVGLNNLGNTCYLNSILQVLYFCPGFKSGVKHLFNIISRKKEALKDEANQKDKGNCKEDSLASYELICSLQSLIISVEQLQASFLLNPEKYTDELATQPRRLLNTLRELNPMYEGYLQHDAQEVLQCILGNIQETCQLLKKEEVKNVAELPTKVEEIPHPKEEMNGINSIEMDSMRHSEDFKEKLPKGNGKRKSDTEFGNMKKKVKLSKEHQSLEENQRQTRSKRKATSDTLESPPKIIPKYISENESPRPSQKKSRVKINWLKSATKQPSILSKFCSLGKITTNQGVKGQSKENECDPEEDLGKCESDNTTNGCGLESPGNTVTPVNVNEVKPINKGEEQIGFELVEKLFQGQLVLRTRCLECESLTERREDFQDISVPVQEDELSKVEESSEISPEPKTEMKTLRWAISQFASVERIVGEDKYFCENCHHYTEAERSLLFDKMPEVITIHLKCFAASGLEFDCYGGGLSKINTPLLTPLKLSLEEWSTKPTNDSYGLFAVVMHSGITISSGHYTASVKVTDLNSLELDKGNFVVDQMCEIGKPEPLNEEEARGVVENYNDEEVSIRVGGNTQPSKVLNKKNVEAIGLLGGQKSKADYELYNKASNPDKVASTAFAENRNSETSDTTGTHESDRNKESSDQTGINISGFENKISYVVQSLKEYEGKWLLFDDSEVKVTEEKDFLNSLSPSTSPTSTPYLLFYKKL
Method in brief: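 Deubiquitinase activity followed as kinetic rhodamine fluorescence release from 150 nM Ub-Rho. 1 nM USP1/UAF1 with compound, after 15 min room-temperature preincubation, in HEPES pH 7.8 buffer containing TCEP, EDTA, BSA and Tween-20.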
On the % scale 0 is the no-effect control and ±100 the full control effect; potency means the concentration at half of the fitted maximal effect.

SMILES	activity change, negative = inhibition	Potency
Cc1ccc2c(Br)cc(Br)c(O)c2n1	-11.1%	
CCCCN=C(N)N=C(N)N	0.161%	
Cc1nc(-c2ccc(Cl)cc2)oc1COC(C)(C)C(=O)O	-10%	
CC(C)(Cc1c[nH]c2ccccc12)NCC(O)COc1ccccc1C#N (configuration not stated)	-9.2%	
CCN(CC)CCOC(=O)C(Cc1cccc2ccccc12)CC1CCCO1 (configuration not stated)	4.17%	
O=C(Nc1cccc(C2=NCCN2)c1)Nc1cccc(C2=NCCN2)c1	-11%	
CCN(CC)CCNC(=O)c1cc(Br)c(N)cc1OC	-7.02%	
O=C(O)C(Cc1cc(I)c(O)c(I)c1)c1ccccc1 (configuration not stated)	-5.21%	
CCC1Nc2cc(Cl)c(S(N)(=O)=O)cc2S(=O)(=O)N1 (configuration not stated)	-5.99%	
O=C(O)Cc1csc(-c2ccc(Cl)cc2)n1	-2.24%	
O=C(Oc1cccc2cccnc12)c1ccccc1	-5.6%	
COc1ccc(CCN(C)CCCN2CCc3cc(OC)c(OC)cc3CC2=O)cc1OC	0.202%	
CN1CCC(OC(c2ccccc2)c2ccccc2)CC1		inactive
CCN1/C(=C/C=C/c2sc3ccccc3[n+]2CC)Sc2ccccc21		44.7 µM (active)
O=C(O)CCC(=O)Nc1ccc(S(=O)(=O)Nc2nccs2)cc1	-7.08% [at 54.9 µM]	
CC(=O)O[C@]1(C(C)=O)CC[C@H]2[C@@H]3C=C(Cl)C4=CC(=O)CC[C@]4(C)[C@H]3CC[C@@]21C	-8.52%	
CCC(C(=O)OCCOCCN(CC)CC)c1ccccc1 (configuration not stated)	-8.22%	
CN1CCN(c2c(F)cc3c(=O)c(C(=O)O)cn4c3c2SCC4)CC1	-6.84%	
CCCCNc1ccc(C(=O)OCCOCCOCCOCCOCCOCCOCCOCCOCCOC)cc1	12.4% [at 54.9 µM]	

SMILES	activity change, negative = inhibition	Potency
CC(C)Nc1cccnc1N1CCN(C(=O)c2cc3cc(NS(C)(=O)=O)ccc3[nH]2)CC1	-11%	
CCN(CC)CCNc1ccc(CO)c2sc3ccccc3c(=O)c12	-4.24% [at 54.9 µM]	
CC(C)CCCC(C)N (configuration not stated)	-5.93%	
CC(=O)Nc1ccc(OCC(O)CNC(C)C)cc1 (configuration not stated)	-4.11%	
CCc1oc2ccccc2c1C(=O)c1cc(Br)c(O)c(Br)c1		31.6 µM (active)
CC(=O)OC[C@H]1O[C@@H](n2ncc(=O)[nH]c2=O)[C@H](OC(C)=O)[C@@H]1OC(C)=O	-7.02%	
CCOC(=O)c1c(N)sc2c1CCN(Cc1ccccc1)C2	-13.6%	
CCOc1cc(OCC)c(C(=O)CCC(=O)O)cc1OCC	-7.95%	
Cc1ccc(-c2ncc(Cl)cc2-c2ccc(S(C)(=O)=O)cc2)cn1	-7.95%	
Nc1ccc(S(=O)(=O)NCc2ccccc2)cc1	-6.29%	
C[N+]12CCC(CC1)C(OC(=O)C(O)(c1ccccc1)c1ccccc1)C2 (configuration not stated)	-8.1%	
Cc1cc(NS(=O)(=O)c2ccc(N)cc2)nc(C)n1	-3.94%	
C#C[C@]1(O)CC[C@H]2[C@@H]3CCc4cc(OC)ccc4[C@H]3CC[C@@]21C	-3.1%	
COc1cc(C(=S)N2CCOCC2)ccc1O	-7.7%	
CCCCCCCCCCCCCC[N+](C)(C)Cc1ccccc1		28.2 µM (active)
Cc1c(-c2ccccc2)oc2c(C(=O)OCCN3CCCCC3)cccc2c1=O	3.67% [at 54.9 µM]	
NCc1ccccc1Sc1ccccc1CO	-7.68%	
Nc1ccc(C(=O)NCC(=O)O)cc1	-1.29% [at 54.9 µM]	
